# Measurements published in PubChem BioAssay (Tox21).
# Values without a mark were called inactive. Records with an inconclusive call do not appear. Where a call stands in place of a potency, no number is given. Activity calls are given as the source filed them. Calls follow the shape of the dose curve; as a rule, active = well fitted curve in the direction sought with a large enough effect in the repeat runs; inconclusive = weak or mixed curves; inactive = no such curve, though single readings can be large; an effect the other way counts as inactive or inconclusive.
# Tests used:
# [1] = Human pregnane X receptor (PXR) small molecule agonists, qHTS cell viability counter screen (AID 1346977); also: nearly all actives have a fitted effect of over 50% in size; also: potency is read from the fitted curve at half-maximal effect
# In short: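 PXR-Luc HepG2 cells in medium with 5% charcoal-stripped FBS were pre-incubated 5hr, then exposed to compounds for 24hr at 37C. Viability was read in the same wells by CellTiter-Fluor fluorescence, reagent added after 23hr with a 1hr incubation.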
# [2] = Caspase-3/7 induction in HepG2 cells by small molecules, qHTS assay (AID 1346978); also: nearly all actives have a fitted effect of over 15% in size
# In short: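 Wild-type HepG2 cells (2,000/well) were settled 5 h at 37 C, 5% CO2, then exposed to compounds in DMSO for 17 h. Caspase-3/7 activity was read by luminescence 30 min after adding Caspase-Glo 3/7 reagent at room temperature.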
# [3] = Caspase-3/7 induction in CHO-K1 cells by small molecules, qHTS assay (AID 1346980); also: nearly all actives have a fitted effect of over 15% in size; also: potency is read from the fitted curve at half-maximal effect
# In short: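 Wild-type cells were seeded at 1,500 per well and settled 5 hr at 37 C, 5% CO2, then exposed to DMSO-dissolved compounds for 17 hr. Caspase-Glo 3/7 reagent was added, and luminescence was read after 30min at room temperature.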
# [4] = biological target: Nuclear receptor subfamily 1 group I member 2 (Homo sapiens) (UniProt O75469); assay: Human pregnane X receptor (PXR) small molecule agonists, qHTS assay (AID 1346982); also: nearly all actives have a fitted effect of over 35% in size; also: potency is read from the fitted curve at half-maximal effect
# In short: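 Agonist mode qHTS: PXR-Luc HepG2 cells plated 5 hr before DMSO-dissolved compounds were pinned in, cultured 24 hr at 37 C, 5% CO2; ONE-Glo luminescence readout.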
# [5] = biological target: Nuclear receptor subfamily 1 group I member 2 (Rattus norvegicus) (UniProt Q9R1A7); assay: Rat pregnane X receptor (rPXR) activation by small molecules, qHTS assay (AID 1346983); settings: rPXR luciferase reporter cells, One-Glo luminescence, 24 h; max activation: hits give high values; also: nearly all actives have a fitted effect of over 20% in size
# In short: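 Cell-based rPXR luciferase reporter assay, 2,000 cells per well, rested 5hr at 37 C before compound addition in DMSO, then 24 hr at 37 C. One-Glo reagent was added and luminescence read after 30 min at room temperature.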
# [6] = biological target: Nuclear receptor subfamily 1 group I member 2 (Homo sapiens) (UniProt O75469); assay: CYP3A4 induction through human pregnane X receptor (PXR) by small molecules, qHTS assay (AID 1346984); also: nearly all actives have a fitted effect of over 40% in size; also: potency is read from the fitted curve at half-maximal effect
# In short: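 Steps: seed DPX-2 cells, 5 hr at 37C; pin-transfer compounds; 24 hr at 37C; add Luciferin-IPA (3uM final), 3 hr at 37C; add One-Glo, 30 min RT; read luminescence.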
# [7] = biological target: Nuclear receptor subfamily 1 group I member 2 (Homo sapiens) (UniProt O75469); assay: Human pregnane X receptor (PXR) activation by small molecules, qHTS assay (AID 1346985); also: nearly all actives have a fitted effect of over 40% in size; also: potency is read from the fitted curve at half-maximal effect
# In short: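 DPX-2 cells (HepG2 co-transfected with a PXR response element and a CYP3A4-promoter luciferase construct) were seeded at 2,000 per well, rested 5 hr at 37C, then exposed to DMSO-dissolved compounds for 24 hr. Activation was read as luciferase luminescence.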
# [8] = biological target: Cytochrome P450 2D6 (Homo sapiens) (UniProt P10635); assay: Cytochrome P450 Family 2 Subfamily D Member 6 (CYP2D6) small molecule antagonists: luciferase reporter qHTS assay (AID 1671196); also: nearly all actives have a fitted effect of over 50% in size; also: potency is read from the fitted curve at half-maximal effect
# In short: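 P450-Glo format: CYP2D6 converts a proluciferin substrate to luciferin in an NADPH-driven reaction lasting 1 h at room temperature. Light output, proportional to CYP2D6 activity, reflects interference by test chemicals.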
# [9] = Caspase-3/7 induction in HepG2 cells by small molecules, qHTS cell viability counter screen (AID 1346981); also: nearly all actives have a fitted effect of over 30% in size; also: potency is read from the fitted curve at half-maximal effect
# In short: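 Steps: seed 2,000 HepG2 cells per well; incubate 5 hr at 37 C; pin-add compounds in DMSO; incubate 16 hr; add CellTiter-Fluor; after 1 hr at 37 C and 5% CO2, read fluorescence.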
# [10] = Caspase-3/7 induction in CHO-K1 cells by small molecules, qHTS cell viability counter screen (AID 1346979); also: nearly all actives have a fitted effect of over 35% in size; also: potency is read from the fitted curve at half-maximal effect
# In short: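 Wild-type CHO-K1 cells were seeded at 1,500 per well, rested 5hr at 37 C, then exposed to compounds in DMSO. After 16hr, CellTiter-Fluor reagent was added and fluorescence read 1hr later as the viability measure.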
# Chain of Nuclear receptor subfamily 1 group I member 2 (Homo sapiens) (O75469 whole entry, looked up): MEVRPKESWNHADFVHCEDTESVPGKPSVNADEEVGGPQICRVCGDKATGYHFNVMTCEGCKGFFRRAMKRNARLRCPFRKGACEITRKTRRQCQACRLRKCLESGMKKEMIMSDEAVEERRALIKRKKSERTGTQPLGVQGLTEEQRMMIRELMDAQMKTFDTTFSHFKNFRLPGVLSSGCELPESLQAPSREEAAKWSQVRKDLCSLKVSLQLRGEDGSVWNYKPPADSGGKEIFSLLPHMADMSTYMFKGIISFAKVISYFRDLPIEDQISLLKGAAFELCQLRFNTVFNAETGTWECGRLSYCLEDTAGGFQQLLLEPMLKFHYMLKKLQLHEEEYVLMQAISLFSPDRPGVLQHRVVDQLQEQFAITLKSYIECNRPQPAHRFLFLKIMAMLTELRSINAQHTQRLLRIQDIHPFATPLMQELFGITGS
# Chain of Nuclear receptor subfamily 1 group I member 2 (Rattus norvegicus) (Q9R1A7 whole entry, looked up): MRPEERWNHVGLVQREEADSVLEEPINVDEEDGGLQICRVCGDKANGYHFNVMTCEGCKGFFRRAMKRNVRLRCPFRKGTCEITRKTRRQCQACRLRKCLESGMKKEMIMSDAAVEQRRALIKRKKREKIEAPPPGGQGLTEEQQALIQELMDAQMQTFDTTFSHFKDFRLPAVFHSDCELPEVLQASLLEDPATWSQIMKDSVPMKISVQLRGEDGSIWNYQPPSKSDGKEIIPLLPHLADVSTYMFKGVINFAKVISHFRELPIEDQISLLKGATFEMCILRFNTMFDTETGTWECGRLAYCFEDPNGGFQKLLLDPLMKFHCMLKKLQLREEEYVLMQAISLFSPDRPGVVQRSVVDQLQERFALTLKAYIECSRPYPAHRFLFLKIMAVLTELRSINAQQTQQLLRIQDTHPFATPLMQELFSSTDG
# Chain of Cytochrome P450 2D6 (Homo sapiens) (P10635 whole entry, looked up): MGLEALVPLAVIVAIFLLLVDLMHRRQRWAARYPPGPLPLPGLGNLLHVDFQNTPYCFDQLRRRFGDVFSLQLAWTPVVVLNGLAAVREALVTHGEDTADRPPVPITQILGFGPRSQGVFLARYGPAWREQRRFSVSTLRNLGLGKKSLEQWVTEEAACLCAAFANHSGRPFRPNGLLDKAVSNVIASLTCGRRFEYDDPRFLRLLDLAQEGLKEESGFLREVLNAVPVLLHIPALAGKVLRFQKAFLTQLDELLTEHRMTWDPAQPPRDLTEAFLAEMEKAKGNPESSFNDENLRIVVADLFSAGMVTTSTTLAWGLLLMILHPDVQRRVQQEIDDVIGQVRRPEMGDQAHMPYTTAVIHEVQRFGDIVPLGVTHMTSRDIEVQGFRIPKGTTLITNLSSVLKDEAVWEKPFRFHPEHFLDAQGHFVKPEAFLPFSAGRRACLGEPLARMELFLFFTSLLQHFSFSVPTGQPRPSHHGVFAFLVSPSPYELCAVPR
SMILES,Potency [1],Potency [2],Potency [3],Potency [4],max activation [5] [%],Potency [6],Potency [7],Potency [8],Potency [9],Potency [10]
CO[C@@H]1[C@H](OC(=O)/C=C/C=C/C=C/C=C/C(=O)O)CC[C@]2(CO2)[C@H]1[C@@]1(C)O[C@@H]1CC=C(C)C,inactive,inactive,inactive,15.4 µM (active),0.0882,inactive,inactive,–,–,–
CN1CCC(=C2c3ccccc3Sc3ccccc32)CC1,23.7 µM (active),inactive,inactive,inactive,-5.4,10 µM (active),14.1 µM (active),3.47 µM (active),–,–
CC(=O)OC[C@H]1O[C@@H](n2ncc(=O)[nH]c2=O)[C@H](OC(C)=O)[C@@H]1OC(C)=O,inactive,inactive,inactive,inactive,-1.15,inactive,inactive,4.36 µM (active),inactive,–
CCCCCCCCCCO[C@@H]1O[C@H](CO)[C@@H](O)[C@H](O)[C@H]1O,inactive,inactive,inactive,–,–,–,–,inactive,–,–
CNCCCCOc1ccccc1Cc1ccccc1,26.6 µM (active),–,inactive,inactive,–,–,inactive,2.45 µM (active),inactive,–
Cc1cccc(Nc2ccccc2)c1,inactive,–,inactive,–,–,–,–,–,inactive,inactive
COc1cccc(N(C)C(=S)Oc2ccc3c(c2)CCCC3)n1,inactive,inactive,inactive,8.41 µM (active),–,–,1.26 µM (active),inactive,inactive,–
CC1OC(=O)C(C)OC1=O (configuration not stated),inactive,inactive,inactive,inactive,–,–,–,inactive,inactive,–
COc1ccc(S(=O)(=O)N2C(=O)[C@@](c3ccccc3OC)(N3C[C@H](O)C[C@H]3C(=O)N(C)C)c3cc(Cl)ccc32)c(OC)c1,54.5 µM (active),–,61.1 µM (active),61.1 µM (active),–,–,–,–,30.6 µM (active),30.6 µM (active)
CN(C)CCN(Cc1ccc(Cl)cc1)c1ccccn1,–,inactive,inactive,–,–,–,–,0.275 µM (active),inactive,–
Cc1oc(-c2ccccc2)nc1CCOc1cccc2c1ccn2CCC(=O)O,–,inactive,inactive,inactive,–,–,–,inactive,–,34.4 µM (active)
O=C1OC(CN2CCOCC2)CN1/N=C/c1ccc([N+](=O)[O-])o1 (configuration not stated),–,inactive,inactive,inactive,-7.02,inactive,inactive,–,–,–
CCCCCCOC(=O)NC(=N)c1ccc(NCc2nc3cc(C(=O)N(CCC(=O)OCC)c4ccccn4)ccc3n2C)cc1,–,inactive,inactive,11.9 µM (active),–,–,–,–,–,29.8 µM (active)
CC(C)C[C@H]1C(=O)N2CCC[C@H]2[C@]2(O)O[C@](NC(=O)[C@@H]3C=C4c5cccc6[nH]c(Br)c(c56)C[C@H]4N(C)C3)(C(C)C)C(=O)N12,–,inactive,inactive,–,0.513,inactive,–,inactive,16.4 µM (active),–
O=C1[C@H]2CCCC[C@H]2C(=O)N1CCCCN1CCN(c2nsc3ccccc23)CC1,–,inactive,inactive,5.31 µM (active),2.09,–,12.6 µM (active),–,inactive,–
CC(=O)c1ccc2c(c1)N(CCCN(C)C)c1ccccc1S2,–,inactive,inactive,inactive,-2.15,inactive,inactive,–,–,–
OC(C#CCN1CCCC1)(c1ccccc1)c1ccccc1,–,inactive,inactive,23.7 µM (active),1.06,15.8 µM (active),–,11 µM (active),inactive,inactive
CN1CCC(N(Cc2cccs2)c2ccccc2)CC1,–,inactive,inactive,–,–,–,–,–,–,–
CN1CCN(C(c2ccccc2)c2ccccc2)CC1,–,inactive,inactive,inactive,-2.77,inactive,inactive,4.9 µM (active),inactive,inactive
CC(C)OC(=O)C(C)N(C(=O)c1ccccc1)c1ccc(F)c(Cl)c1 (configuration not stated),–,inactive,inactive,2.73 µM (active),–,–,–,inactive,–,–
CCCCCCCC#N,–,–,inactive,–,–,–,–,–,–,inactive
O=C(Cl)c1cc(C(=O)Cl)cc(C(=O)Cl)c1,–,inactive,inactive,54.5 µM (active),–,–,–,–,inactive,–
CN(C)C(=O)NC1(c2ccccc2)CCN(CC[C@@]2(c3ccc(F)c(F)c3)CN(C(=O)c3ccccc3)CCO2)CC1,–,inactive,inactive,8.02 µM (active),–,–,–,26.2 µM (active),–,–
CCN(CC)CCOC(=O)C(c1ccccc1)C1CCCCC1 (configuration not stated),–,inactive,inactive,13.3 µM (active),1.58,inactive,25.1 µM (active),1.1 µM (active),–,–
CCc1c(C(=O)NN2CCCCC2)nn(-c2ccc(Cl)cc2Cl)c1-c1ccc(Br)cc1,–,inactive,inactive,48.6 µM (active),–,–,–,inactive,–,27.3 µM (active)
CN1C[C@H]2c3ccccc3Oc3ccc(Cl)cc3[C@@H]2C1,–,inactive,inactive,inactive,–,–,–,0.11 µM (active),–,inactive
CN(C)CCOC(c1ccccc1)c1ccc(Br)cc1 (configuration not stated),–,inactive,inactive,inactive,–,–,–,1.55 µM (active),–,inactive
C#C[C@]1(O)CC[C@H]2[C@@H]3CCc4cc(OC5CCCC5)ccc4[C@H]3CC[C@@]21C,–,inactive,inactive,–,-3.04,–,–,inactive,inactive,29.8 µM (active)
CCCCCCCCCCCCCCCCCCOS(=O)(=O)O,–,inactive,inactive,–,–,–,–,inactive,inactive,–
Cc1oc2c(NC(=O)c3c(Cl)cccc3Cl)cccc2c1C(C)(C)O,–,inactive,inactive,1.09 µM (active),–,–,–,–,–,61.1 µM (active)
